The structures appear in SMILES notation. About 83,000 compounds went through this panel and 20% of them were active in at least one assay; those are over-represented in the sample as a whole.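 For each line, cells grew in 96-well plates with the test compound present at a single concentration for 48 hours.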 A number with no mark means an inactive call. Active and inactive are the calls of the source. How the source made its calls: active means growth percent below 10; inactive means the rest.

Our source for the growth values is PubChem BioAssay (NCI).

For this test, the system named is MDA-MB-468 breast. Description: NCI-60 one-dose screen, 48 h (100 = growth as untreated, 0 = no growth, -100 = all killed). To be noted: 10 µM unless noted.
As for `CC[C@H](CO)Nc1nc(NCc2ccccc2)c2ncn(C(C)C)c2n1`, the growth is 85%.
As for `C[C@@H](Oc1cc(C(=O)Nc2ccc(C(=O)N3CCN(C)CC3)cc2)nnc1N)c1c(Cl)ccc(F)c1Cl`, the figure is 62.3%; as for `CN1CCN(Cc2ccc(NC(=O)c3cncc(C#Cc4cnc5ccc(OCC(C)(C)O)nn45)c3)cc2C(F)(F)F)CC1`, -40.2% (active); as for `N=C(N)c1ccc(-c2cc(Cl)cc(Cl)c2)cn1`, 78.7%.
Take `CCC(O)c1ccc(Br)cc1NC(=O)c1cccc(Cl)c1` (stereo not given): the growth was 4.57% (active).
On to `CC(C)C[C@H](NC(=O)Cn1ccc2ccccc2c1=O)B(O)O`, for which the growth was 0.399% (active).
With `Nc1ccc(-c2nc3ccc4[nH]ncc4c3c3c2CCCC3)cc1F`, the growth is 7.24% (active).
On to `COc1ccc(-c2cc3c4c(nc5ccccc5c4c2)CC(c2cc(OC)c(OC)c(OC)c2)O3)cc1` (stereo not given), for which the growth is 26.6%.
As for `Cc1nc2c(c(=O)[nH]1)C(c1ccccc1)c1ccc3ccccc3c1O2` (stereo not given), the figure is 22.9%.
As to `C=CCC(CCC(CC=C)C(=O)OCC)C(=O)OCC` (stereo not given), the growth was 108%.
With `NC1=C(Cl)C(=O)c2ccccc2C1=O`, the growth was 36.5%.
On to `C/C(=N/NC(=S)Nc1ccccc1)c1nc2ccc(Cl)cc2[nH]1`, for which the growth was -44.3% (active).
For the compound `COc1ccc(Nc2nc(Nc3cc(C)[nH]n3)c3cc(OC)c(OC)cc3n2)cc1`, the growth was -69.9% [20 µM] (active).
With `O=C1COCCN1c1ccc(NCc2cn(C(=O)c3ccc(Cl)cc3)c3ccccc23)cc1`, the growth is -66.6% (active).
`Clc1ccc2c(N/N=C/c3c[nH]c4ccccc34)ccnc2c1`: the growth is -75.9% (active).
Turning to `COC(=O)[C@@H](Cc1c[nH]c2ccccc12)NC(=O)/C=C/c1ccccc1`, the growth was 19.6%.
As for `O=C(c1ccc(Cl)cc1)C1[C@H](c2ccc(Cl)cc2)[C@@H](c2ccccc2)NC12C(=O)Nc1ccccc12` (stereo not given in full), the figure is 50.7%.
In the case of `OCc1ccccn1`, the growth is 99.9%.
As for `Cc1ccsc1[C@H]1c2[nH]c3ccccc3c2C[C@H]2C(=O)N(CCCCCCC(=O)NO)CC(=O)N12`, the figure is 46.6%; as for `O=C1/C(=C/c2ccccc2)CN(C(=O)CCN2CCC(=NO)CC2)C/C1=C\c1ccccc1`, -22.7% (active).
In the case of `COC(=O)c1sccc1-c1cc(O)c(C(=O)Nc2ccccc2)s1`, the growth is 85.4%.
As for `COc1cc2nc(NC3CCCC3)nc(NC3CCN(C(C)C)CC3)c2cc1OC`, the figure is 45.4%; as for `Cc1cccc(Oc2ccc(Nc3ncnc4ccc(NC(=O)CN5CCN(C)CC5)cc34)cc2Cl)c1`, -62.9% (active); as for `CCCCCCN1C(=O)/C(=c2\sc3n(c2=O)C2C(NN=3)N(CC)C(=O)N2CC)c2ccccc21` (stereo not given), -10.2% (active).
Turning to `CN(CCn1sc(=O)n(Cc2ccccc2)c1=O)Cc1ccc2c(Cl)cc(Cl)c(O)c2n1`, the growth was 42.4%.
For the compound `COc1cc(-c2nc3ccccc3[nH]2)ccc1OCc1nnc(-c2ccc(CC(C)C)cc2)o1`, the growth is 94.1%.
For `N[C@H]1CN(C(=O)c2cc3cc(Br)c(F)c(F)c3[nH]2)C[C@@H]1O`, the growth was 106%.
As for `O=C(O)c1ccc(NCc2cn(-c3ccc(C(F)(F)F)cc3)nc2-c2ccc(C(=O)O)cc2)cc1`, the figure is 123%; as for `COc1cccc(/C=N/NC(=S)NC2CC3CCC2C3)c1O` (stereo not given), 68.2%.
Regarding `c1ccc(-c2ccc3ccccc3c2)cc1`, the growth is 91.8%.
Consider `N=C1C=C(N)C(=O)c2ccccc21`, for which the growth was -85.6% (active).
Turning to `CN(CCNCc1ccccn1)CCNCc1ccccn1`, the growth is -15.6% (active).
`CC(C)(C)OC(=O)N1Cc2cc3ccccc3nc2C1CO` (stereo not given): the growth is 71.7%.
With `O=C(NCCNc1nccc(-c2c(-c3cccc(O)c3)nc3sccn23)n1)c1cc(N2CCOCC2)cc(C(F)(F)F)c1`, the growth was 94.8%.
With `O=c1sn(-c2cccc3ccccc23)c(=O)n1Cc1ccccc1`, the growth is 106%.
`COc1ccc(NC(=O)c2sc3nc4c(cc3c2N)CCCC4)cc1`: the growth is 13.6%.
`CCCCCc1ccc(S(=O)(=O)Nc2cc(-c3csc(N)n3)ccc2OC)cc1`: the growth is 78.7%.
For the compound `NC(N)=Nc1ccc(Oc2cccc(Nc3cccc(C(F)(F)F)c3)c2)cn1`, the growth is -37.1% (active).
Turning to `Cc1ccc(S(=O)(=O)/C(=C\c2ccc(Cl)cc2)C(=O)c2ccccc2)cc1`, the growth is 105%.
As for `CCCCCn1c(=N)n(CC(O)COc2cccc(C)c2)c2ccccc21` (stereo not given), the figure is -3.97% (active).
